Our source for the Potency, activity, negative = inhibition and activity change, negative = inhibition values is PubChem BioAssay (Tox21).

Assay [1] concerns the target Acetylcholinesterase (Homo sapiens) (UniProt P22303). As to the kind of experiment: Acetylcholinesterase (AChE) small molecule antagonists: colormetric cell-based qHTS assay (AID 1347395). Note: nearly all actives have a fitted effect of over 30% in size. Note: potency is the fitted concentration of half-maximal effect. The essentials: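 After overnight attachment at 37 C, SH-SY5Y cells get 30 min compound exposure; detection cocktail (acetylthiocholine, DTNB) then incubates 90 min at 37 C, and absorbance reflects AChE-generated thiocholine.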

The target is the same in assay [2]. As to the kind of experiment: Acetylcholinesterase (AChE) small molecule antagonists: enzyme-based qHTS assay (AID 1347397). Note: nearly all actives have a fitted effect of over 55% in size. Note: potency is the fitted concentration of half-maximal effect. The note with it: Potency: AChE enzyme activity inhibition; outcome: AChE enzyme activity inhibition. The method, boiled down:
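First, recombinant human AChE (50 mU/mL as dispensed) received test compound or DMSO. Second, plates stood 30 min at room temperature. Third, DTNB and acetylthiocholine were added, followed by 10 min at room temperature and colorimetric detection.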

The target is the same in assay [3]. As to the kind of experiment: Acetylcholinesterase (AChE) small molecule antagonists: fluorescence cell-based qHTS assay (AID 1347398). Note: nearly all actives have a fitted effect of over 50% in size. Note: potency is the fitted concentration of half-maximal effect. The following applies: Potency: AChE activity; outcome: AChE activity. The method, boiled down: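 Homogeneous quantitative HTS format. SH-SY5Y cells seeded at 2,000 per well settle overnight at 37 C. Compound pretreatment runs 30 min (37 C, 5% CO2); substrate/probe mix then reacts 40 min at RT before reading 490/520 nm.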

Assay [4] has the same target. Put plainly: Acetylcholinesterase (AChE) small molecule antagonists: enzyme-based qHTS assay with human liver microsomes (AID 1347399). Note: nearly all actives have a fitted effect of over 60% in size. The following applies: Potency: qHTS inhibition; outcome: qHTS inhibition. The method, boiled down: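 Recombinant human AChE (50 mU/mL in the enzyme mix) and human liver microsomes (0.25 mg/mL final) were preincubated with compound and NADPH (0.25 mg/mL final) for 30 min at 37 C. Acetylthiocholine/DTNB was then added; thiocholine was read colorimetrically after 10 min at room temperature.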

A number with no mark means an inactive call. Results filed as inconclusive are left out. Activity calls are given as the source filed them. Calls come from the whole dose curve. Positions of bridges follow the written chain, without caps; N, C: chain ends. Non-standard residues stand in square brackets, D forms with d. Residues, ends and D or L forms follow the SMILES beside them. hArg = N=C(N)NCCCC[C@H](N)C(=O)O; Mpa = O=C(O)CCS
% is set by controls: 0 for no effect and ±100 for the full control effect.

Acetylcholinesterase (Homo sapiens), sequence (P22303 whole entry, looked up): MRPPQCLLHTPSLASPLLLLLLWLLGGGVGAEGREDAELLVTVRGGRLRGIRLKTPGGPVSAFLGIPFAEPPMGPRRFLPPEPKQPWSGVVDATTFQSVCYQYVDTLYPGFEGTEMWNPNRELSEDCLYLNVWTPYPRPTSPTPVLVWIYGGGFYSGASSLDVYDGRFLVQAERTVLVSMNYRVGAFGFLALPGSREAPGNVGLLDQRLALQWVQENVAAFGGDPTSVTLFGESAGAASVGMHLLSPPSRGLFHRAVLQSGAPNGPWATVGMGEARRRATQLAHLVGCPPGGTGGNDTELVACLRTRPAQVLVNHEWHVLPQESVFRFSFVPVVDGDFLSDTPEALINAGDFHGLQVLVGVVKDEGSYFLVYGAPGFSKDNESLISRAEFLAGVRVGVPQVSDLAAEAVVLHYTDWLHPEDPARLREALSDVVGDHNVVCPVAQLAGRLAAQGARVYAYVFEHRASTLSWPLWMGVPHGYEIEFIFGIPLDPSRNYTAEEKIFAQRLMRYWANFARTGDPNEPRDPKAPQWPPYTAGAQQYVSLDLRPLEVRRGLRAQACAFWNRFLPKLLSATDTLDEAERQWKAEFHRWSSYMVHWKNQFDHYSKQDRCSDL

As to `CCn1c2ccccc2c2cc(N)ccc21`, the Potency entry in assay [1], in assay [2], in assay [3] and in assay [4] was “inactive” each time.
As for `CCCCCCCCC(=O)OCC`, the Potency result in assay [1], in assay [2], in assay [3] and in assay [4] was “inactive” each time.
For the molecule `O=C1CCC(=O)O1`, the Potency result in assay [1], in assay [2], in assay [3] and in assay [4] was “inactive” in each case.
On to `CC[C@H]1OC(=O)[C@H](C)[C@@H](O[C@H]2C[C@@](C)(OC)[C@@H](O)[C@H](C)O2)[C@H](C)[C@@H](O[C@@H]2O[C@H](C)C[C@H](N(C)C)[C@H]2O)[C@](C)(O)C[C@@H](C)CN(C)[C@H](C)[C@@H](O)[C@]1(C)O`, for which the Potency entry in assay [1], in assay [2], in assay [3] and in assay [4] was “inactive” throughout.
Turning to `CCCCC(CC)COC(=O)c1ccccc1` (stereo not given), the Potency result in assay [1], in assay [2], in assay [3] and in assay [4] was “inactive” in each case.
As to `CC(C)=CCC/C(C)=C/CC/C(C)=C/CO`, the Potency result in assay [1], in assay [2], in assay [3] and in assay [4] was “inactive” throughout.
Take `CN1C(=O)CC[C@H]1c1cccnc1`: the Potency entry in assay [1], in assay [2], in assay [3] and in assay [4] was “inactive” in each case.
As to `O=C(O)c1cc2ccccc2nc1C(=O)O`, the Potency result in assay [1], in assay [2], in assay [3] and in assay [4] was “inactive” throughout.
In the case of `CC(C)CNCC(C)C`, the Potency entry in assay [1], in assay [2], in assay [3] and in assay [4] was “inactive” each time.
On to `CCCCCCCCS(=O)C(C)Cc1ccc2c(c1)OCO2` (stereo not given), for which the Potency result in assay [1], in assay [2], in assay [3] and in assay [4] was “inactive” throughout.
Consider `CCCCC(CC)COC(=O)CS` (stereo not given), for which the Potency result in assay [1], in assay [2], in assay [3] and in assay [4] was “inactive” in each case.
Regarding `CCNc1nc(N)nc(Cl)n1`, the Potency result in assay [1], in assay [2], in assay [3] and in assay [4] was “inactive” each time.
For the molecule `Cc1ncc(CO)c(CN)c1O`, the Potency entry in assay [1], in assay [2], in assay [3] and in assay [4] was “inactive” in each case.
Take `C[C@]12CC[C@@H]3c4ccc(O)cc4CC[C@H]3[C@@H]1CC[C@H]2O`: the Potency result in assay [1], in assay [2], in assay [3] and in assay [4] was “inactive” each time.
`O=C1c2ccccc2C(=O)c2cc(O)ccc21`: the Potency result in assay [1], in assay [2], in assay [3] and in assay [4] was “inactive” each time.
`Cc1cc(C(C)(C)C)c(O)c(C)c1CC1=NCCN1`: the Potency entry in assay [1], in assay [2], in assay [3] and in assay [4] was “inactive” throughout.
Turning to `Cc1cccc(NC(=S)N(C)C)c1`, the Potency entry in assay [1], in assay [2], in assay [3] and in assay [4] was “inactive” each time.
Turning to `Nc1cc(S(=O)(=O)O)cc2cc(S(=O)(=O)O)cc(O)c12`, the Potency entry in assay [1], in assay [2], in assay [3] and in assay [4] was “inactive” each time.
Take `C=C[Si](OC(C)=O)(OC(C)=O)OC(C)=O`: the Potency entry in assay [1], in assay [2], in assay [3] and in assay [4] was “inactive” each time.
With `CN(C)c1ccc(C(c2ccccc2)c2ccc(N(C)C)cc2)cc1`, the Potency entry in assay [1], in assay [2], in assay [3] and in assay [4] was “inactive” each time.
With `CCc1ccccc1`, the Potency entry in assay [1], in assay [2], in assay [3] and in assay [4] was “inactive” each time.
With `CCn1cc(C(=O)O)c(=O)c2cc(F)c(N3CCNCC3)nc21`, the Potency entry in assay [1], in assay [2], in assay [3] and in assay [4] was “inactive” each time.
`Cc1cc(=O)oc2cc(O)cc(O)c12`: the Potency result in assay [1], in assay [2], in assay [3] and in assay [4] was “inactive” throughout.
Turning to `CC/C=C(\C)C=O`, the Potency entry in assay [1], in assay [2], in assay [3] and in assay [4] was “inactive” in each case.
As for `CCCc1nn(C)c2c(=O)[nH]c(-c3cc(S(=O)(=O)N4CCN(C)CC4)ccc3OCC)nc12`, the Potency entry in assay [1], in assay [2], in assay [3] and in assay [4] was “inactive” throughout.
For the molecule `C=CC(C)(C)O`, the Potency result in assay [1], in assay [2], in assay [3] and in assay [4] was “inactive” in each case.
For `Nc1ccc2cc(S(=O)(=O)O)cc(O)c2c1`, the Potency entry in assay [1], in assay [2], in assay [3] and in assay [4] was “inactive” in each case.
For `CCS(=O)(=O)CCn1c([N+](=O)[O-])cnc1C`, the Potency entry in assay [1], in assay [2], in assay [3] and in assay [4] was “inactive” each time.
In the case of `NC(=O)[C@@H]1CSSCCC(=O)N[C@@H](CCCCN=C(N)N)C(=O)NCC(=O)N[C@@H](CC(=O)O)C(=O)N[C@@H](Cc2c[nH]c3ccccc23)C(=O)N2CCC[C@H]2C(=O)N1` ([Mpa][hArg]GDWPC-NH2; disulfide 1-7), the Potency entry in assay [1], in assay [2], in assay [3] and in assay [4] was “inactive” in each case.
As to `CC/C(=C(\c1ccc(O)cc1)c1ccc(OCCN(C)C)cc1)c1ccccc1`, the Potency in assay [1] was 44.9 µM (active); in assay [2], 79.9 µM (active); in assay [3], 40 µM (active). For the same molecule, the Potency entry in assay [4] is “inactive”.
On the same counts, the results for `C=C(C)C(=O)NCCC[N+](C)(C)C` are “inactive”, “inactive”, “inactive” and “inactive”.
On the same counts, the results for `C[Si]1(C)N[Si](C)(C)N[Si](C)(C)N1` are “inactive”, “inactive”, “inactive” and “inactive”.
In the case of `C=CC(C)(C)C`, the Potency result in assay [1], in assay [2], in assay [3] and in assay [4] was “inactive” throughout.
Turning to `O=CNNC=O`, the Potency result in assay [1], in assay [2], in assay [3] and in assay [4] was “inactive” each time.
Turning to `NC(=O)c1cccc([N+](=O)[O-])c1`, the Potency entry in assay [1], in assay [2], in assay [3] and in assay [4] was “inactive” throughout.
Take `CC=C(Cl)Cl`: the Potency entry in assay [1], in assay [2], in assay [3] and in assay [4] was “inactive” each time.
As for `Nc1ccn([C@H]2CS[C@@H](CO)O2)c(=O)n1`, the Potency entry in assay [1], in assay [2], in assay [3] and in assay [4] was “inactive” in each case.
`N#Cc1ccc(C(=O)O)cc1`: the Potency result in assay [1], in assay [2], in assay [3] and in assay [4] was “inactive” each time.
On to `OCCCCCCCl`, for which the Potency result in assay [1], in assay [2], in assay [3] and in assay [4] was “inactive” throughout.
As for `CC1OC1C1CCC2(C)OC2C1` (stereo not given), the Potency entry in assay [1], in assay [2], in assay [3] and in assay [4] was “inactive” each time.
On to `O=C1CCCCCCCCCCCN1`, for which the Potency result in assay [1], in assay [2], in assay [3] and in assay [4] was “inactive” each time.
In the case of `OC1CCCC1`, the Potency entry in assay [1], in assay [2], in assay [3] and in assay [4] was “inactive” in each case.
Regarding `Oc1ccccc1O`, the Potency result in assay [1], in assay [2], in assay [3] and in assay [4] was “inactive” in each case.
For `CCOC(=O)c1cccnc1`, the Potency result in assay [1], in assay [2], in assay [3] and in assay [4] was “inactive” each time.
In the case of `CNC(=O)NC`, the Potency entry in assay [1], in assay [2], in assay [3] and in assay [4] was “inactive” each time.
`OCCNCCO`: the Potency entry in assay [1], in assay [2], in assay [3] and in assay [4] was “inactive” throughout.
With `CC(=O)c1ccc(C)cc1`, the Potency entry in assay [1], in assay [2], in assay [3] and in assay [4] was “inactive” each time.
Regarding `ClC1=C(Cl)C1(Cl)Cl`, the Potency entry in assay [1], in assay [2], in assay [3] and in assay [4] was “inactive” in each case.
For `O=C(O)c1ccc(OCCN2CCCCC2)cc1`, the Potency entry in assay [1], in assay [2], in assay [3] and in assay [4] was “inactive” throughout.
Take `CCCCCCCCCCCCCCCC(=O)OC(C)C`: the Potency result in assay [1], in assay [2], in assay [3] and in assay [4] was “inactive” each time.
As for `Clc1ccccc1C(c1ccccc1)(c1ccccc1)n1ccnc1`, the Potency result in assay [1], in assay [2], in assay [3] and in assay [4] was “inactive” in each case.
Turning to `CCn1ccnc1CC1COc2ccccc2O1` (stereo not given), the Potency result in assay [1], in assay [2], in assay [3] and in assay [4] was “inactive” in each case.
On to `c1ccc2c(c1)Cc1ccccc1-2`, for which the Potency entry in assay [1], in assay [2], in assay [3] and in assay [4] was “inactive” each time.
Turning to `CC(=O)Oc1ccc(C)cc1`, the Potency entry in assay [1], in assay [2], in assay [3] and in assay [4] was “inactive” throughout.
With `CCCOCCOCCO`, the Potency result in assay [1], in assay [2], in assay [3] and in assay [4] was “inactive” in each case.
For `O=[N+]([O-])c1cccc(Cl)c1`, the Potency entry in assay [1], in assay [2], in assay [3] and in assay [4] was “inactive” throughout.
Turning to `Oc1c(I)cc(I)c2cccnc12`, the Potency result in assay [1], in assay [2], in assay [3] and in assay [4] was “inactive” in each case.
For `C[C@@H]1CC[C@@]2(OC1)O[C@H]1C[C@H]3[C@@H]4CC[C@H]5C[C@@H](O)CC[C@]5(C)[C@H]4CC(=O)[C@]3(C)[C@H]1[C@@H]2C`, the activity, negative = inhibition in assay [1] is -3.52% [at 10.5 µM]. In addition, the activity change, negative = inhibition in assay [2] is -1.66% [at 10.5 µM]; in assay [3] it was -1.2% [at 10.5 µM]; in assay [4], -3.36% [at 10.5 µM].
Turning to `O=[N+]([O-])c1cc[n+]([O-])cc1`, the Potency result in assay [1], in assay [2], in assay [3] and in assay [4] was “inactive” each time.
As for `CCCCCCCCCCN`, the Potency result in assay [1], in assay [2], in assay [3] and in assay [4] was “inactive” each time.
